Only some compounds are listed: those with a hit (about 3.1% of all), similar ones and a draw of the others.
EPAC2 ant val = Validation qHTS for antagonist of cAMP-regulated guanine nucleotide exchange factor 4 (EPAC2); Potency, µM (highest dose often 112 µM), inactives show at the highest dose activity, negative = inhibition, hits mostly inhibitors; AID 1645886, 2021; hit rate 1.7% among 16,000; EPAC2 Rap1B BODIPY-GDP exchange, fluorescence;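 also: 100% = activation by cAMP agonist control; nearly all actives have a fitted effect of over 40% in size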
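Normalized against a 6.5 mM cAMP agonist control, compounds were tested on 100 nM EPAC2 exchanging Rap1B-bound BODIPY-GDP (250 nM) for 50 uM GDP. Fluorescence drop (ex 480, em 540 nm) was tracked at room temperature over 30 min at 5-min intervals.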
EPAC1 ag val = Validation qHTS for agonist of cAMP-regulated guanine nucleotide exchange factor 3 (EPAC1); Potency, µM, for the others: max response, positive = active, most hits filed as activators; AID 1645883, 2021; hit rate 1% among 16,000; EPAC1 Rap1b BODIPY-GDP exchange, fluorescence; also: nearly all actives have a fitted effect of over 70% in size
* = called active by the depositor; i = inactive; u = inconclusive; ! = a repeat was not active; [ ] = another dose, or the depositor's remark. Calls follow the shape of the dose curve; as a rule, active = well fitted curve in the direction sought with a large enough effect; inconclusive = small, poorly fitted or top-dose-only effect, or another doubt; inactive = no such curve, though single readings can be large; an effect the other way counts as inactive or inconclusive. Unless noted, % is scaled to controls: 0 for no effect and ±100 for the full control effect; potency is read from the fitted curve at half-maximal effect.

SMILES	EPAC2 ant val	EPAC1 ag val
COCCOC(=O)C1=C(C)NC(C)=C(C(=O)OC(C)C)[C@@H]1c1cccc([N+](=O)[O-])c1	50µM*	0%
CCCCCCCCCC[n+]1ccc(/C=C/c2c(C)[nH]c3ccccc23)cc1	371%	25µM*
COc1ccc(C[C@@H](C)NC[C@H](O)c2ccc(O)c(NC=O)c2)cc1	-1%	1%
Cc1nc(NCc2c(C)nn(C)c2Cl)sc1-c1ccn(CC2COc3ccccc3O2)n1 (stereo unspecified)	u	6%
CO[C@H]1[C@H](NC(=O)c2ccsc2)c2ccccc2C12CCN(Cc1cc(Cl)ccc1O)CC2	-2%	7%
Cc1oc(-c2ccccc2NC(=O)C2CCC2)nc1CNC(=O)c1ccc(C#CC(C)(C)O)cc1	u	10%
CN(C)c1ncc2nc(-c3cccs3)c(=O)n(CCC#N)c2n1	113%	100µM*
N#CCCn1c(=O)c(-c2cccs2)nc2cnc(N3CCOCC3)nc21	29%	63µM*
CCOC(=O)C1=C(C)NC(C)=C(C(=O)OC)[C@H]1c1cccc([N+](=O)[O-])c1	18µM*	15%
CC(C)=CCC/C(C)=C/CC/C(C)=C/CO	45µM*!	-16%
CN(C)CC(C)(O)c1ccc2c(c1)CN(Cc1cn(C)c3ccccc13)CCO2 (stereo unspecified)	2%	0%
CC(C)C(NC(=O)c1ccoc1)c1nnc2n1CCN(Cc1ccc3c(c1)Cc1ccccc1-3)CC2 (stereo unspecified)	u	22%
CC(=O)c1ccc2c(c1)N(CCCN1CCN(CCO)CC1)c1ccccc1S2	54%	7%
CCCCCCCCCCCCCCCC[N+](C)(C)Cc1ccccc1	79µM*	-43%
N#CCCn1c(=O)c(-c2ccccc2)nc2cnc(Nc3ccccc3)nc21	-19%	23%
COc1ccc2c(c1)-c1nc(-n3ncc(C(=O)NC[C@@H]4CCCN5CCCC[C@H]45)c3C)ncc1CC2	-5%	5%
O=C(c1cccc(N2CCCC2=O)c1)N1CCC(Oc2cccc(CN3CCN(c4ccccn4)CC3)c2)CC1	-22%	-19%
Cc1cc(-c2cc(F)cc3c2OC(CNC(=O)CCn2cncn2)C3)ccc1F (stereo unspecified)	79µM*	6%
CCC(C)[C@H]1COCCS(=O)(=O)N1Cc1ccccc1F (stereo partly specified)	u	-52%
C/C(=C(\CCOC(=O)c1ccccc1)SS/C(CCOC(=O)c1ccccc1)=C(/C)N(C=O)Cc1cnc(C)nc1N)N(C=O)Cc1cnc(C)nc1N	-3%	9%
CN=C(N)NC(=O)Nc1c(C)cccc1C	16%	2%
CCCCCCCCCCCCCC[N+](C)(C)Cc1ccccc1	8%	-36%
C/C1=C2N=C(/C=C3N=C(/C(C)=C4\[N-][C@@](C)([C@@H]5N=C1[C@](C)(CCC(=O)NCC(C)OP(=O)(O)O[C@H]1[C@@H](O)[C@@H](n6cnc7cc(C)c(C)cc76)O[C@@H]1CO)[C@H]5CC(N)=O)[C@@](C)(CC(N)=O)[C@@H]4CCC(N)=O)[C@@](C)(CC(N)=O)[C@@H]\3CCC(N)=O)C(C)(C)[C@@H]/2CCC(N)=O.CC(=O)O.[Co] (stereo partly specified)	79µM*	-44%
Cc1cc(C)c2nccc(/C=C/c3ccc(N(C)C)cc3)c2c1	45%	100µM*
COc1cc([C@@H]2c3cc4c(cc3C(O[C@@H]3O[C@@H]5COC(c6cccs6)O[C@H]5[C@H](O)[C@H]3O)C3COC(=O)[C@@H]32)OCO4)cc(OC)c1O (stereo partly specified)	-12%	u
SMILES	EPAC2 ant val	EPAC1 ag val
CCOC(=O)/C=C/c1ccc2oc3ccccc3c(=O)c2c1	-15%	-1%
COc1ccc2cc(CCC(C)=O)ccc2c1	16µM*!	-37%
CCC1C(=O)NCCN1Cc1ccc2c(c1)CN(Cc1cccn1-c1ccc(Cl)cn1)CCO2 (stereo unspecified)	-17%	-17%
CS(=O)(=O)c1ccc(-c2cc(Br)sc2-c2ccc(F)cc2)cc1	40µM*	22%
COc1cc(-c2noc(C)c2-c2ccc3[nH]ccc3c2)cc(OC)c1OC	79µM*	-73%
Cc1[nH]c2ccccc2c1/C=C/c1nccc2ccccc12	u	28%
Nc1c(N=Nc2ccc(-c3ccc(N=Nc4cc(S(=O)(=O)O)c5ccccc5c4N)cc3)cc2)cc(S(=O)(=O)O)c2ccccc12	40µM*	-6%
NC1=NC2C(N=C(Br)N2[C@@H]2O[C@H]3COP(=O)(O)O[C@@H]3[C@@H]2O)C(=O)N1 (stereo partly specified)	u	17%
CC(=O)Oc1ccc(C(c2ccc(OC(C)=O)cc2)c2ccccn2)cc1	18µM*	-44%
Cc1cc(C(=O)NCc2nc(-c3cccc(NC(=O)c4cc(C)oc4C)c3)oc2C)nc(C)n1	-16%	4%
N[C@@H](Cc1ccc(O)c(O)c1)C(=O)O	1%	-1%
C=C1C(=O)O[C@H]2[C@H]1CC/C(C)=C\CC[C@@]1(C)O[C@@H]21	22%	-13%
C=C1CC[C@H](O)CC1=C/C=C1\CCC[C@]2(C)[C@@H]([C@H](C)CCCC(C)(C)O)CC[C@@H]12	2%	-21%
